# Assay results taken from PubChem BioAssay (NCI).
# Where “and” joins values, the source holds several entries; their conditions need not be identical. Equal entries are not always repeated. This is part of a sample that, as a whole, favours compounds with a hit. Of some 83,000 tested, about 20% had one in any assay.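 Plates (96-well) were seeded with cells, treated with compound at one concentration, and incubated for 48 hours before percent growth was determined.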 Calls of active or inactive are those of the source. Rule for the calls: active = growth percent below 10; inactive = the rest.
# System: KM12 colon
# Experiment: NCI-60 one-dose screen, 48 h (100 = growth as untreated, 0 = no growth, -100 = all killed)
# Details: 10 µM
row,SMILES,growth
1,CN1CCN(c2ccc(C(=O)/C=C/c3ccc(OC(F)F)cc3)cc2)CC1,6.74% (active)
2,CN1CCN(Cc2ccc(NC(=O)c3cncc(C#Cc4cnc5ccc(N[C@H]6CCOC6)nn45)c3)cc2C(F)(F)F)CC1,-89.7% (active)
3,C/C(=N\NC(N)=S)c1ccc(Nc2nc(SC(C)C)nc(-c3ccccc3)c2C#N)cc1,75.7% (inactive)
4,COc1ccc2[nH]c(=O)c(CSc3ccc(Nc4nccc(-c5ccc(Cl)cc5)n4)cc3)cc2c1,102% (inactive)
5,CCOc1ccc(/C=N/NC(=O)Cn2nc(Cc3ccc([N+](=O)[O-])cc3)c3onc(C)c3c2=O)cc1,51.3% (inactive)
6,Brc1ccc(/C=C/c2n(Cc3ccc4ccccc4c3)c3ccccc3[n+]2Cc2ccc3ccccc3c2)cc1,-40.7% (active)
7,COc1ccc(C2N(c3ccc(Br)cc3)N=C(C(C)=O)N2[C@H]2[C@H](OC(C)=O)O[C@H](COC(C)=O)[C@@H](OC(C)=O)[C@@H]2OC(C)=O)cc1 (stereo partly drawn),70.6% (inactive)
8,CCN1CCN(c2ccc(NC(=O)Nc3ccc(-c4cc(C(=O)NC(C)C)c5ncccc5n4)cc3)cc2C(F)(F)F)CC1,-83.7% (active)
9,COc1ccc(OC)c(/C=N/NC(=O)c2ccc3nc(-c4ccc(Cl)cc4)[nH]c3c2)c1,76.7% (inactive)
10,Cc1ccc(-c2cc(-c3cc4ccccc4nc3Cl)[nH]c(=O)n2)cc1,-18.6% (active)
11,CN1C(=O)N(C)C2SC(N/N=C/c3ccccc3)=NC21 (stereo not drawn),46.7% (inactive)

# System: MDA-MB-468 breast
# Experiment: as above
# Details: 10 µM
row,SMILES,growth
1,CCN1CCN(Cc2ccc(C(=O)Nc3cccc(-c4cn(-c5ccc6oc(=O)ccc6c5)nn4)c3)cc2C(F)(F)F)CC1,-82.4% (active)
2,COc1cc2oc(-c3cccc(C(=O)Nc4ccc(Cl)cc4)c3)cc(=O)c2c(OCCNC(=O)CNC(=O)OC(C)(C)C)c1OC,67.4% (inactive)
3,O=C(NO)c1ccc(CN2CCN(c3nc(-c4ccccc4)c4ccccc4n3)CC2)cc1,-14.2% (active)
4,COC[C@@H](CC(C)C)N=C1NC(=O)/C(=C/c2ccc3ncsc3c2)N1,-17.8% (active)
5,O=C(/C=C/Nc1ccc(F)cc1F)c1ccc2c(c1)Nc1ccccc1S2,41.9% (inactive)
6,COc1ccc(-c2cc(C(=O)N=Nc3c(O)[nH]c4ccc(F)cc34)c3ccccc3n2)cc1,44.2% (inactive)
7,COc1cc(C2CC(c3ccccc3)=Nc3c(N)nc(N)nc3N2)ccc1Oc1nc(Nc2ccc(F)cc2)nc(N(C)C)n1 (stereo not drawn),1.47% (active)
8,COc1ccc(-c2cc(C(=O)N=Nc3c(O)[nH]c4ccccc34)c3ccccc3n2)cc1,-31.7% (active)
9,Cc1ccc(CSc2nc(Cl)c(C#N)c(-c3ccc(F)cc3)n2)cc1,80.3% (inactive)
10,O=C(Nc1ccc(I)cc1)Nc1nc2ccc([N+](=O)[O-])cc2s1,-97.2% (active)
11,O=C(Nc1nc2ccccc2s1)c1ccc(Br)cc1,37.9% (inactive)
12,O=c1oc2ccccc2cc1-c1csc(N=Nc2c(O)[nH]c3ccc(Br)cc23)n1,95.2% (inactive) and 64.3% (inactive)
13,COc1cccc(-c2ccc(/C=N/NC(=O)c3[nH]c4ccc(Br)cc4c3-c3ccccc3)o2)c1,-2.92% (active)
14,COc1ccc(-c2cc(-c3cc(C(=O)c4ccc(Br)cc4)n4ccc(C)cc34)nc(N)c2C#N)cc1,24.3% (inactive)
15,CC1(C)[C@@H](NCO)CC[C@]2(C)[C@H]3C(=O)C=C4[C@@H]5C[C@](C)(CO)CC[C@]5(C)CC[C@@]4(C)[C@]3(C)CC[C@@H]12,47.2% (inactive)
16,CO[C@@H]1CSS[C@H]1Cn1nc(-c2ccc(Oc3ccccc3)cc2)c2c(N)ncnc21,11.6% (inactive)
17,CC(=O)Nc1ccc(-c2cn(-c3cccc(C(=O)Nc4ccc(F)c(C(F)(F)F)c4)c3)nn2)cn1,42.8% (inactive)
18,CC1(c2ccccc2)NC(=O)N(CC(=O)Nc2ccc(C(=O)/C=C/c3ccccc3)cc2)C1=O (stereo not drawn),-2.64% (active)
19,CN(C(=O)c1ccc(C(C)(C)C)cc1)c1sc2c(c1C#N)CCC(=O)C2,-41.4% (active)

row,SMILES,growth
1,Nc1nc(-c2ccccc2)cs1,55.1% (inactive) and 115% (inactive)
2,CN1C(=O)N(C)C2SC(N/N=C/c3cccs3)=NC21 (stereo not drawn),-22.8% (active)
3,O=C(CSc1nnc(-c2c[nH]c3ccccc23)n1-c1ccccc1)c1ccccc1,77.2% (inactive)
4,Nc1nc2c(F)c(F)c(F)c(F)c2s1,97.9% (inactive)
5,CC1=C(c2cc(-c3ccc(Cl)cc3)c(C#N)c(N)n2)C(c2ccccc2)NC(=S)N1 (stereo not drawn),35% (inactive)
6,Cc1noc2c(Cc3ccc([N+](=O)[O-])cc3)nn(CC(=O)N/N=C/c3ccc(Cl)cc3)c(=O)c12,5.37% (active)
7,CN1CCN(Cc2ccc(C(=O)Nc3cccc(Nc4ccc5cc(O)ccc5n4)c3)cc2C(F)(F)F)CC1,-89.4% (active)
8,CN1CCN(c2ccc(C(=O)/C=C/c3ccc(OC(F)F)cc3)cc2)CC1,-60.7% (active)
9,CN1CCN(Cc2ccc(NC(=O)c3cncc(C#Cc4cnc5ccc(N[C@H]6CCOC6)nn45)c3)cc2C(F)(F)F)CC1,-94% (active)
10,C/C(=N\NC(N)=S)c1ccc(Nc2nc(SC(C)C)nc(-c3ccccc3)c2C#N)cc1,28.2% (inactive)
11,COc1ccc2[nH]c(=O)c(CSc3ccc(Nc4nccc(-c5ccc(Cl)cc5)n4)cc3)cc2c1,97.9% (inactive)
12,CCOc1ccc(/C=N/NC(=O)Cn2nc(Cc3ccc([N+](=O)[O-])cc3)c3onc(C)c3c2=O)cc1,-30.7% (active)
13,Brc1ccc(/C=C/c2n(Cc3ccc4ccccc4c3)c3ccccc3[n+]2Cc2ccc3ccccc3c2)cc1,-88.7% (active)
14,COc1ccc(C2N(c3ccc(Br)cc3)N=C(C(C)=O)N2[C@H]2[C@H](OC(C)=O)O[C@H](COC(C)=O)[C@@H](OC(C)=O)[C@@H]2OC(C)=O)cc1 (stereo partly drawn),72.6% (inactive)
15,CCN1CCN(c2ccc(NC(=O)Nc3ccc(-c4cc(C(=O)NC(C)C)c5ncccc5n4)cc3)cc2C(F)(F)F)CC1,-91.1% (active)
16,COc1ccc(OC)c(/C=N/NC(=O)c2ccc3nc(-c4ccc(Cl)cc4)[nH]c3c2)c1,69.6% (inactive)
17,Cc1ccc(-c2cc(-c3cc4ccccc4nc3Cl)[nH]c(=O)n2)cc1,-7.37% (active)
18,CN1C(=O)N(C)C2SC(N/N=C/c3ccccc3)=NC21 (stereo not drawn),10% (active)
